# PubChem BioAssay (Tox21)
# Several values for one entry are separate records, joined by “and”; a condition that tells them apart may be missing. Equal entries are not always repeated. Records with an inconclusive call do not appear. Entries that show only a call come without a potency. Activity calls are given as the source filed them. The call rests on the fitted dose curve; in most records, active means well fitted inhibition curve with a large enough effect in the repeat runs; inconclusive means weak or mixed curves; inactive means flat fitted curve, though single readings scatter.
# Molecular target: Voltage-gated inwardly rectifying potassium channel KCNH2 (Homo sapiens) (UniProt Q12809)
# Sequence (Q12809 whole entry, looked up): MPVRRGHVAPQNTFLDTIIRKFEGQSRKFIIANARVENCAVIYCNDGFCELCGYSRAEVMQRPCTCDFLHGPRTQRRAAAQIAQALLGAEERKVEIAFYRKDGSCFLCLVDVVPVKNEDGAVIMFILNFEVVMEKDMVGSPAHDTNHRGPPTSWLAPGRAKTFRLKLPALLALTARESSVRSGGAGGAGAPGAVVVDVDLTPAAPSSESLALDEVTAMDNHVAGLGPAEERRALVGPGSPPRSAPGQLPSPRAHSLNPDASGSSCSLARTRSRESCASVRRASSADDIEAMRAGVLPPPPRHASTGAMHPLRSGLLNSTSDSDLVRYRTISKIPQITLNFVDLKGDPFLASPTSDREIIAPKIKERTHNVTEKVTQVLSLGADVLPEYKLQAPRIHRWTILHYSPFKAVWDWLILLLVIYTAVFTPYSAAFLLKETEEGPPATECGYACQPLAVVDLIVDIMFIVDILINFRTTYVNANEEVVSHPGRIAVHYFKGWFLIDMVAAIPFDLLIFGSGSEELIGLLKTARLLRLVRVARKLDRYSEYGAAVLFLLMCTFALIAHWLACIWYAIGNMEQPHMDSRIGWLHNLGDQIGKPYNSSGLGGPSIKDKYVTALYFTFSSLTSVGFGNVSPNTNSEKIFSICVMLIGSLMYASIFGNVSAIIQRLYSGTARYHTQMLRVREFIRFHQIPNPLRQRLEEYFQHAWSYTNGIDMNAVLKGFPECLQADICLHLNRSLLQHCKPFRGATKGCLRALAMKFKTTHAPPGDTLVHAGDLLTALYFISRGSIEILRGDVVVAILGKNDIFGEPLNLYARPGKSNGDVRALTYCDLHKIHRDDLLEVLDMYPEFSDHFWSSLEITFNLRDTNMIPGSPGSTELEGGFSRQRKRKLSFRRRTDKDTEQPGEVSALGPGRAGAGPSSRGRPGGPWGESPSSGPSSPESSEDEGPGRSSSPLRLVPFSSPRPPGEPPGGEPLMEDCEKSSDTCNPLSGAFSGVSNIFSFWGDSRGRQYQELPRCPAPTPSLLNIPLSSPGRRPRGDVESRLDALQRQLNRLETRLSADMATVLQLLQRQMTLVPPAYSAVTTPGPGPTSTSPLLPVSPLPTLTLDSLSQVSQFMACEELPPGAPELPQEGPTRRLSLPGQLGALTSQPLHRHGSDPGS
# Test: Human Ether-a-go-go-Related Gene (hERG) channel small molecule antagonists: fluorescence cell-based qHTS assay (AID 1671200); further: nearly all actives have a fitted effect of over 50% in size
# Conditions: hERG-U2OS cells, FluxOR thallium flux fluorescence; series mostly up to 76.8 µM
# Procedure, shortened: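 Quantitative HTS in hERG-U2OS cells: thallium entry through the channel reports activity, read as continuous 480/540 nm fluorescence over 2 min after stimulus addition.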
# Potency means the concentration at half of the fitted maximal effect.
row,SMILES,Potency
1,CC(=O)[O][Hg][c]1ccccc1,13.7 µM (active) and 13.8 µM (active)
2,C=CCOC(Cn1ccnc1)c1ccc(Cl)cc1Cl (stereo unspecified),24.6 µM (active) and 21.9 µM (active) and 23.9 µM (active)
3,CN(C)[C@@H]1C(=O)C(C(N)=O)=C(O)[C@@]2(O)C(=O)C3=C(O)c4c(O)cccc4[C@@](C)(O)[C@H]3[C@H](O)[C@@H]12,inactive
4,OCCOc1ccccc1,inactive
5,COP(=O)(OC)OC=C(Cl)Cl,inactive
6,O=P1(N(CCCl)CCCl)NCCCO1 (stereo unspecified),inactive
